Measurements: PubChem BioAssay (NCI)
Compounds without any hit were thinned out: in the full panel of roughly 83,000, 20% have a hit.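 Single-concentration screen, 48 h exposure, 96-well plates. Endpoint: percent growth. Below 10 = active.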 Values without a mark were called inactive. The source made the active and inactive calls.

system: KM12 colon; experiment: NCI-60 one-dose screen, 48 h (100 = growth as untreated, 0 = no growth, -100 = all killed); conditions: 10 µM
Method: Growth inhibition of the KM12 human tumor cell line is measured as a screen for anti-cancer activity. Cells are grown in 96 well plates and exposed to the test compound for 48 hours. Compounds are tested at a single concentration, which is 10^-5 M for most compounds. The reported endpoint is percent growth (GI% or GIPRCNT), where numbers from 0 - 100% represent growth inhibition, and numbers from -100% - 0 represent cell death. For example, a value of 40 represents 60% growth inhibition. A value of 0 means no net growth occurred over the course of the experiment. A value of -40 indicates 40% of cells at the beginning of the experiment died by the end of the experiment. A value of -100 means all cells are dead at the end of the experiment.
NCI-60 Human Tumor Cell Lines Screen was performed using the standard one-dose NCI protocol, which is described in more detail at https://dtp.cancer.gov/discovery_development/nci-60/default.htm.
Compounds with GIPRCNT values below 10 were considered active. Activity score was based on GIPRCNT using the following formula: […]
Score is 0 for GIPRCNT values of 100 or above, 50 for GIPRCNT values of 0, and 100 for GIPRCNT values of -100.

Structure (SMILES) | growth
COc1cc(/C(=C2/O[C@@H]([C@H]3COC(C)(C)O3)[C@H]3OC(C)(C)O[C@@H]23)c2ccc3ccccc3c2)cc(OC)c1OC | 33.4%
O=C(CCCCC(=O)Nc1ccc2c(c1)/C(=C/c1ccc[nH]1)C(=O)N2)NO | 78%
CCCC1(CC(=O)O)OCCc2c1[nH]c1ccccc21 (stereo not given) | 102%
CCN1CCC(CCOC)(CN2c3ccccc3Sc3ccc(Cl)cc32)C1 (stereo not given) | 29.8%
O=C(Nc1ccc(CO)cc1)c1ccccc1Nc1ccnc(C(F)(F)F)c1 | 99.4%
CN(C)CC(O)c1ccc2cc(Br)c3ccccc3c2c1 (stereo not given) | 48.6%
COc1ccc(C2=Nc3c(C)nn(-c4ccccc4)c3NC(c3ccc(Oc4ccnc5cc(Cl)ccc45)c(OC)c3)C2)cc1 (stereo not given) | 85.4%
O=[N+]([O-])c1ccc(Oc2cccnc2)c([N+](=O)[O-])c1 | 56.8%
O=C(Nc1nc(-c2ccccc2Cl)cs1)c1cc(-c2ccc(Cl)cc2)nc2ccc(Cl)cc12 | 12.4%
O=C(CCCCCCC(=O)Nc1cccnc1)NO | 6.19% (active)
COc1ccc2c(c1)C(=O)c1c-2c(OCCN(C)C)nc2cc(OC)c(OC)cc12 | 54.1%
O=C(Nc1cccc(-n2cc(-c3ccncc3)c(-c3cc(O)cc(Cl)c3)n2)c1)c1ccc(N2CCOCC2)c(C(F)(F)F)c1 | 9.89% (active)
CC(C)(C)c1cc(Br)cc(C(C)(C)C)c1O | 105%
COc1ccc2c(c1)C(=O)c1c-2c(=O)n(CCCN(C)C)c2cc(OC)c(OC)cc12 | 69.5%
CN(C)C=Nc1cc(Cl)ccc1Cl | 110%
CCN(CC)CCSCCCNc1c2ccc(Cl)cc2nc2ccc(OC)cc12 | -10.9% (active)
O=C(O)C(SC(C(=O)O)c1ccccc1)c1ccccc1 (stereo not given) | 113%
COc1cc(C2CC(c3ccc(Nc4ccnc5cc(Cl)ccc45)cc3)=NN2c2ccc(Cl)cc2)cc(OC)c1OC (stereo not given) | 30.5%
CC(C)=CCc1cc(O)cc2c1OC(C=C(C)C)C1=C2C(=O)C2=C(C1=O)S(=O)(=O)CCN2 (stereo not given) | 69.2%
COc1ccc(/C(=C2/O[C@@H]([C@H]3COC(C)(C)O3)[C@H]3OC(C)(C)O[C@@H]23)c2cc(OC)c(OC)c(OC)c2)cc1O | 5.71% (active)

Structure (SMILES) | growth
Cc1occc1-c1nnc(SCC(=O)c2ccc(NC(=O)CC(C)C)cc2)o1 | 99.4%
COC(=O)C(=C\c1ccc2c(c1)OCO2)/C(=C/c1ccc2c(c1)OCO2)C(=O)OC | 102%
COc1cc(/C=C\c2cc(OC)c(OC)c(OC)c2)cc(NS(=O)(=O)c2ccc(Cl)cc2)c1OC | 25.1%
O=C(Nc1nc2ccccc2s1)Nc1ccc([N+](=O)[O-])cc1Cl | -32.4% (active)
COc1ccc([N+](=O)[O-])c(C(=O)O)c1 | 100%
c1ccc(CSc2nnc3c4c5c(sc4nc(-c4cccnc4)n23)CCCCCC5)cc1 | 34.4%
CCc1ccc2c(c1)N(CCO)C1=C(C(=O)OC1)C2c1ccccc1 (stereo not given) | 76.1%
COc1cc(Cl)cc(-c2nn(-c3cccc(NC(=O)c4ccc(N5CCOCC5)c(C(F)(F)F)c4)c3)cc2-c2ccncc2)c1 | 38.4%
CC[C@H](C)C(=O)O[C@H]1CCC=C2C=C[C@H](C)C(CCC3C[C@@H](O)CC(=O)O3)[C@H]21 (stereo not given in full) | 103%
CN1c2ccccc2[C@]2(Cc3ccccc3)Cc3ccccc3N[C@H]12 | 104%
COc1ccc(OC)c(/C=C/c2nc(SC)n(-c3ccc(Cl)cc3)n2)c1 | 53.1%
CCN(CC)CCNc1ccc(CO)c2oc3cc(Cl)ccc3c(=O)c12 | 98.6%
O=S(=O)(NCCCNc1nccc(-c2c(-c3ccc(F)cc3)nc3sccn23)n1)c1ccc(F)cc1 | 27.8%
NC1=NC(=O)C(c2ccccc2)(c2ccccc2)S1 | 107%
COc1cc(-c2cc(C(=O)N3CCN(C(=O)c4ccccc4NCc4cccs4)CC3)nc3cc(-c4ccccc4)nn23)cc(OC)c1OC | 27.5%
Cc1cc(Nc2ccc(Cl)cc2)nc(NCCCNc2ccnc3cc(Cl)ccc23)n1 | -33.4% (active)
N#CC1=C(Nc2ccccc2Cl)SC(c2ccccc2O)NC1=O (stereo not given) | 116%
O=C(c1cccs1)c1ccccc1Cc1ccccc1 | 104%
Cn1c([N+](=O)[O-])cnc1/C=C1\Oc2cc(Cl)ccc2C1=O | 1.65% (active)
COc1cc(Cl)cc(-c2nn(-c3cccc(NC(=O)Nc4ccc(Cl)c(C(F)(F)F)c4)c3)cc2-c2ccncc2)c1 | 9.1% (active)
